In the supplement of paper PMC10849652:
Of roughly 7,900 targets only a part is listed; those with a hit were picked by preference. About 0.6% of all pairs of compound and target were hits.

Columns and labels:
Assay in all cases: log2 fold change, soluble protein after heating vs DMSO (PISA); higher = thermal stabilisation; K562 cells, 10 uM, 30 min; active = over 0.2 and 3.5 SD of the protein, either way, in both replicates (recomputed)
[1] = compound: C1=CC=C(C=C1)[C@H](COC2=CC3=C(C=C2)NC(=O)N3)NC(=O)C4=CC=CN(C4=O)CC5=CC(=C(C=C5)F)F
Procedure, shortened: (§1)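 Quantification of soluble protein used TMTpro 16plex LC-MS/MS, with channel sums equalised. Samples were the supernatant after 21,000xg for 90 min of pooled aliquots from K562 cells (2×10^6 cells/mL) treated with 10 μM compound for 30 min, heated for 3 min over 48°C-58°C, and extracted in PBS with 0.5% NP-40 at 4°C. Values, from duplicates, describe thermal stability against control samples on a log2 fold-change scale.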

[2] = compound: CC1=C(SC2=C1C(=N[C@H](C3=NN=C(N32)C)CC(=O)N)C4=CC=C(C=C4)Cl)C
Procedure, shortened: as §1

[3] = compound: CC1=C2C(=CC=C1)N=C(N(C2=O)C3=CC=CC=C3C)CN4C=NC5=C(N=CN=C54)N
Procedure, shortened: as §1

[4] = compound: Cc1sc2c(c1C)C(c1ccc(Cl)cc1)=N[C@@H](CC(=O)OC(C)(C)C)c1nnc(C)n1-2
Procedure, shortened: as §1

[5] = compound: c1ccc([C@@H]2C[C@H]2NC2CCNCC2)cc1
Procedure, shortened: as §1

Measured: log2 fold change

SNX1 (UniProt Q13596)
inactive: [1] -0.019 | [2] 0.029 | [3] 0.038 | [4] -0.003 | [5] -0.07

TJP1 (UniProt Q07157)
UniProt Q07157, sequence (Q07157 whole entry, looked up): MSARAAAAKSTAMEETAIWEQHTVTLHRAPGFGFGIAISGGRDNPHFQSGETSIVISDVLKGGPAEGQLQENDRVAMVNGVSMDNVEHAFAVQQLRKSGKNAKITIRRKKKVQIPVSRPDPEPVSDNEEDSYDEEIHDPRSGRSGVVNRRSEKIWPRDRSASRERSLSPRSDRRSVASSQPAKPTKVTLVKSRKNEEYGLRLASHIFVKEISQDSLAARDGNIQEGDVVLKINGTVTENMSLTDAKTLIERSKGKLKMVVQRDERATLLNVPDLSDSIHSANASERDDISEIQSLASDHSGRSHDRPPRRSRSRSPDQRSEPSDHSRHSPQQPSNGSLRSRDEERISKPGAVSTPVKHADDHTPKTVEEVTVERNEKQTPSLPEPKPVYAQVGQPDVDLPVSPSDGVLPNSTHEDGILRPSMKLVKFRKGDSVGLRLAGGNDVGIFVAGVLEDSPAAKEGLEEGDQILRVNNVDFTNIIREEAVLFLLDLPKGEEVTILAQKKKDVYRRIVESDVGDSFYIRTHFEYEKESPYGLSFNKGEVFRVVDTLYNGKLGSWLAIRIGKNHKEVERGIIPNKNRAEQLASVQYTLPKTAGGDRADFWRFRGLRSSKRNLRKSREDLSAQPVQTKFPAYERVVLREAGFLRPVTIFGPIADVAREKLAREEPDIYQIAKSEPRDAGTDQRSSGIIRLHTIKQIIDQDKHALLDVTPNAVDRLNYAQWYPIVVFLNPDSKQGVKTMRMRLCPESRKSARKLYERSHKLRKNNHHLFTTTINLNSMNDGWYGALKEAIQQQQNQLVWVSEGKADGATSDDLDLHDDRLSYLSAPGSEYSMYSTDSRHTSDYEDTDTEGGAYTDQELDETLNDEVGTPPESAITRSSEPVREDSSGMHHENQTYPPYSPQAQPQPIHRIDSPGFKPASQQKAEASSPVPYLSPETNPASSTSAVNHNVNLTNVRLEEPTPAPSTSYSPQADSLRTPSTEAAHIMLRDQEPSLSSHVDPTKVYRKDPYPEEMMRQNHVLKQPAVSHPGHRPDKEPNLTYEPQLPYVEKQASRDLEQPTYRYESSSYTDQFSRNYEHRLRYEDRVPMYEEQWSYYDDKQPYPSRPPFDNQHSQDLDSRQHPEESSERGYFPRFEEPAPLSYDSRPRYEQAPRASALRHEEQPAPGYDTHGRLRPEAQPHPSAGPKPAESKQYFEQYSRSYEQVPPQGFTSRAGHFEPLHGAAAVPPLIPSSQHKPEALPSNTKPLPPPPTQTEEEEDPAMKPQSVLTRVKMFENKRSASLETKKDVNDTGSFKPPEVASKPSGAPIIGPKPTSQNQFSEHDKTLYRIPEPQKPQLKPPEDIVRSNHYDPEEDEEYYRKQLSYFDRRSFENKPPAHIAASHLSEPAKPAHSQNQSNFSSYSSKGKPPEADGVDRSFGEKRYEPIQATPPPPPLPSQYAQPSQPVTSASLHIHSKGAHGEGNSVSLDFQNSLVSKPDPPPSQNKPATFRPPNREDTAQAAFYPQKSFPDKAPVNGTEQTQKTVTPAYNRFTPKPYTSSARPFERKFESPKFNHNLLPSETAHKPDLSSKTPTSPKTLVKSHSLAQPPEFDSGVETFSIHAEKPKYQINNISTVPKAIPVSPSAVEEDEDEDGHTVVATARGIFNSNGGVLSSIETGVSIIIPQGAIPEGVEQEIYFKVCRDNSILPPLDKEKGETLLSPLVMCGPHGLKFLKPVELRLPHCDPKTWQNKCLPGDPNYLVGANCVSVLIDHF
inactive: [1] 0 | [2] 0.028 | [3] 0.069 | [4] 0.014 | [5] 0.023

TBC1D15 isoform 3 (UniProt Q8TC07)
UniProt Q8TC07, sequence (Q8TC07 whole entry, looked up): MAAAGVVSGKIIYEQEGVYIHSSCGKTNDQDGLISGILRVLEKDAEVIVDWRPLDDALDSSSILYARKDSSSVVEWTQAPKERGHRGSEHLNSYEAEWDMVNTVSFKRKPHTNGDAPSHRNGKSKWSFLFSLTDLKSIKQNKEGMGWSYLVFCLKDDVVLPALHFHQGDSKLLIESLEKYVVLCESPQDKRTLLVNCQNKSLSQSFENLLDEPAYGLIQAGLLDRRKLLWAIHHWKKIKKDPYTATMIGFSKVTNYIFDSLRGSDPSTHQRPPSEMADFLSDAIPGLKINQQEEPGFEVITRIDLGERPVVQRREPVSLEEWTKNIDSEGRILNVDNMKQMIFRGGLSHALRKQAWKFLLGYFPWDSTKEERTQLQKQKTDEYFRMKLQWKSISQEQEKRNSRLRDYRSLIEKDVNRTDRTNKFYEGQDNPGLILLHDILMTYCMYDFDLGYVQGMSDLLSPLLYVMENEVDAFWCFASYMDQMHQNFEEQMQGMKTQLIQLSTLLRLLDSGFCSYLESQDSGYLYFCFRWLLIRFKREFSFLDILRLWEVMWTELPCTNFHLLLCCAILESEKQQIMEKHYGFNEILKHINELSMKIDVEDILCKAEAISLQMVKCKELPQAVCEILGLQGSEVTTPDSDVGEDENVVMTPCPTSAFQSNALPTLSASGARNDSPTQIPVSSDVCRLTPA
inactive: [1] -0.072 | [2] 0.013 | [3] 0.045 | [4] 0.005 | [5] -0.019

SRPRA (UniProt P08240)
UniProt P08240, sequence (P08240 whole entry, looked up): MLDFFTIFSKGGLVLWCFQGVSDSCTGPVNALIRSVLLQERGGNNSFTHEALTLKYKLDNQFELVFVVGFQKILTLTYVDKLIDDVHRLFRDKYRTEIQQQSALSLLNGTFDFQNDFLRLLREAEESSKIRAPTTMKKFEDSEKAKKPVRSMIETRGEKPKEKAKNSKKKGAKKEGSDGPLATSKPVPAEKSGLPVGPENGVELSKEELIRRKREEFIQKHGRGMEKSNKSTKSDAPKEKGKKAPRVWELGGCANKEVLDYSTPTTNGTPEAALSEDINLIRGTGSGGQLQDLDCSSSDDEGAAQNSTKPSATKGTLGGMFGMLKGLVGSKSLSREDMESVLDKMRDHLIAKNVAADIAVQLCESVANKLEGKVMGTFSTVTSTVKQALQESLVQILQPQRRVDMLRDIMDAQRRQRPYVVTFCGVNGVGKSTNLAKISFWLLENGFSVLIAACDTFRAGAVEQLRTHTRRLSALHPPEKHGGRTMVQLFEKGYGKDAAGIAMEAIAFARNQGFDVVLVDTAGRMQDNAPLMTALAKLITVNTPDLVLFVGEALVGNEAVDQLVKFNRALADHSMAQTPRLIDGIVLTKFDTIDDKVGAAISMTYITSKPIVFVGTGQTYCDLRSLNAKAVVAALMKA
inactive: [1] 0.001 | [2] -0.032 | [3] 0.031 | [4] -0.061 | [5] -0.038

TIAL1 isoform 2 (UniProt Q01085)
UniProt Q01085, sequence (Q01085 whole entry, looked up): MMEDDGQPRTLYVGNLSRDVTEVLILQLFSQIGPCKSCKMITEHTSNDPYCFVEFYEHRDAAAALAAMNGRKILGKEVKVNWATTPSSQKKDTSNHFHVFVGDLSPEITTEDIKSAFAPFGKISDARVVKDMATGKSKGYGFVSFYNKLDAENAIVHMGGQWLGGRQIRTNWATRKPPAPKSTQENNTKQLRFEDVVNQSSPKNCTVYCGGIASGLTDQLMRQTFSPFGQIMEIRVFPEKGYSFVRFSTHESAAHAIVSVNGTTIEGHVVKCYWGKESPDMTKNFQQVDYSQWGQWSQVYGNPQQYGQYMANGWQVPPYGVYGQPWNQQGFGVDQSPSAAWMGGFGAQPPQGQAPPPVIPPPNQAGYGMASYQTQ
inactive: [1] -0.023 | [2] 0.049 | [3] 0.015 | [4] 0.043 | [5] -0.024

TIMM21 (UniProt Q9BVV7)
UniProt Q9BVV7, sequence (Q9BVV7 whole entry, looked up): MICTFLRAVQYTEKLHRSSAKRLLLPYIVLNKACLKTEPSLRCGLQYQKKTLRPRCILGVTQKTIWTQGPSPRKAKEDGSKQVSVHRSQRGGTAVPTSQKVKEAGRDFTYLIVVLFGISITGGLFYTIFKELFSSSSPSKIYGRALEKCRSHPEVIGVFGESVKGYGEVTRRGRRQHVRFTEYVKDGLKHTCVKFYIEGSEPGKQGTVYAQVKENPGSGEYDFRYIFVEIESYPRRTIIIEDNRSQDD
inactive: [1] -0.02 | [2] 0.052 | [3] 0.024 | [4] 0.004 | [5] -0.048

TBK1 (UniProt Q9UHD2)
UniProt Q9UHD2, sequence (Q9UHD2 whole entry, looked up): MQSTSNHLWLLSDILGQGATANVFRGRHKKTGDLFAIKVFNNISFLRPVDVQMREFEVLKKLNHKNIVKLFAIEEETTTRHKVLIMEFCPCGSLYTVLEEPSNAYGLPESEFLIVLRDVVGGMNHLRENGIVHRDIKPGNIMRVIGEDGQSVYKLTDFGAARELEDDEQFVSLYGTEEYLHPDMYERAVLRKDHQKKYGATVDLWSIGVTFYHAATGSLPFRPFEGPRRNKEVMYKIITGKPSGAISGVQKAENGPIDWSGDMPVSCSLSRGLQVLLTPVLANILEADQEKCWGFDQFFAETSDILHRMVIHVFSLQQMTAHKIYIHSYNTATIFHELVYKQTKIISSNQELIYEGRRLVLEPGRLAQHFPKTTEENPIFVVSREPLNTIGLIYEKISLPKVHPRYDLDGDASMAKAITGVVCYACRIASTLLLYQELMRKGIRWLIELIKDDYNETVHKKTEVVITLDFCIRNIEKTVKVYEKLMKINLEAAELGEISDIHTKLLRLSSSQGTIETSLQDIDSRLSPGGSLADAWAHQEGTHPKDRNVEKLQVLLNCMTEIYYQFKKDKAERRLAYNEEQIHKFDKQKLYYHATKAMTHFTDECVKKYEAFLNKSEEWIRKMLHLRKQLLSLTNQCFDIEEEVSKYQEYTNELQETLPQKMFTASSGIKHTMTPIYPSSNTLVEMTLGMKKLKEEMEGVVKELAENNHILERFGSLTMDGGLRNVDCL
inactive: [1] -0.014 | [2] 0.007 | [3] 0.041 | [4] 0.011 | [5] -0.049

STX17 (UniProt P56962)
UniProt P56962, sequence (P56962 whole entry, looked up): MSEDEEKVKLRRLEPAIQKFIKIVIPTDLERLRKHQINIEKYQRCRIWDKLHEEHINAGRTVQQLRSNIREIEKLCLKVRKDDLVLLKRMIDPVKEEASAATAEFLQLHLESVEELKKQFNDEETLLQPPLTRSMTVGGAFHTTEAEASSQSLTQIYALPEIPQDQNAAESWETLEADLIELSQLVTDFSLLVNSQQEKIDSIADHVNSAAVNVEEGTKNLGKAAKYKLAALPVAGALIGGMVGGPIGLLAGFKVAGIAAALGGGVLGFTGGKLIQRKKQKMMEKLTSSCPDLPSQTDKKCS
inactive: [1] 0.03 | [2] 0.006 | [3] 0.029 | [4] 0.004 | [5] -0.058

SNX11 (UniProt Q9Y5W9)
UniProt Q9Y5W9, sequence (Q9Y5W9 whole entry, looked up): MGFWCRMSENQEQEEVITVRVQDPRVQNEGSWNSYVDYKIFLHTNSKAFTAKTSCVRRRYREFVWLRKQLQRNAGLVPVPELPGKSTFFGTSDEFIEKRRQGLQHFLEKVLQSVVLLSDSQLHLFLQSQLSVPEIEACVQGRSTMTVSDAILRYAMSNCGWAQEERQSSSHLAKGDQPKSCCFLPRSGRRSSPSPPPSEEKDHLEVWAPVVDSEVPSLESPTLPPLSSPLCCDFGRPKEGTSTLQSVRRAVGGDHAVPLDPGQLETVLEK
inactive: [1] 0.004 | [2] 0.063 | [3] 0.108 | [4] 0.057 | [5] -0.027
